Where a name gives a salt, the structure may show the parent alone.

The assay deals with Saccharomyces cerevisiae BY4741 SeMeCo community. In words: z-score of subpopulation abundance vs DMSO median, subpopulation auxotrophic for HL; higher = larger share of this subpopulation than in DMSO controls. Conditions: 10 µM; 24 h; SM minimal medium; subpopulation (auxotrophy): HL. The procedure: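 Fluorescent four-plasmid SeMeCo (self-establishing metabolically cooperating S. cerevisiae BY4741 community; plasmids pH-mRuby2, pL-mWasabi, pU-eCFP, pM-TagRFP657) was grown 24 h in minimal SM medium with each Selleck FDA-approved drug at 10 µM in 384-well plates. Cells were fixed and imaged by high-content confocal microscopy. For each auxotrophic subpopulation (and the prototroph), a z-score gives the deviation from the DMSO vehicle-control population median.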
Take `COc1cc(C(C)=O)ccc1OCCCN1CCC(c2noc3cc(F)ccc23)CC1` [Iloperidone]: the “z-score of subpopulation abundance” value came to 0.55.

Turning to `O=C1[C@H]2CCCC[C@H]2C(=O)N1CCCCN1CCN(c2nsc3ccccc23)CC1` [Perospirone hydrochloride], the “z-score of subpopulation abundance” value is -0.17.

With `CCn1cc(C(=O)O)c(=O)c2cc(F)c(N3CCN(C)CC3)cc21` [Pefloxacin Mesylate], the “z-score of subpopulation abundance” value came out at 0.

As for `C[n+]1ccccc1C=NO` [Pralidoxime Iodide], the “z-score of subpopulation abundance” value stood at 0.06.

With `CN1CCN(CCCN2c3ccccc3Sc3ccc(C(F)(F)F)cc32)CC1` [Trifluoperazine 2HCl], the “z-score of subpopulation abundance” value was -0.59.

`O=C1OCCN1/N=C/c1ccc([N+](=O)[O-])o1` [Furazolidone]: the “z-score of subpopulation abundance” value is 2.14.

For the compound `CC(=O)[C@H]1CC[C@H]2[C@@H]3CCC4=CC(=O)CC[C@]4(C)[C@H]3CC[C@]12C` [Progesterone], the “z-score of subpopulation abundance” value was -0.85.

With `O=c1cc(-c2ccc(O)c(O)c2)oc2cc(O)cc(O)c12` [Luteolin], the “z-score of subpopulation abundance” value was 0.22.

Consider `CC[C@@H]1C(=O)OC[C@@H]1Cc1cncn1C` [Pilocarpine HCl], for which the “z-score of subpopulation abundance” value was -0.15.

For `CN(C)CCn1nnnc1SCC1=C(C(=O)O)N2C(=O)[C@@H](NC(=O)Cc3csc(N)n3)[C@H]2SC1` [Cefotiam hydrochloride], the “z-score of subpopulation abundance” value is 1.92.

`Cc1ncc([N+](=O)[O-])n1CCO` [Metronidazole]: the “z-score of subpopulation abundance” value was -0.42.

`C[C@H]1COc2c(C3(N)CC3)c(F)cc3c(=O)c(C(=O)O)cn1c23` [Pazufloxacin mesylate]: the “z-score of subpopulation abundance” value is -0.07.

On to `CN1C2CCCC1CC(NC(=O)c1nn(C)c3ccccc13)C2` (stereo not given) [Granisetron HCl], for which the “z-score of subpopulation abundance” value turned out to be 0.42.

In the case of `CCC[S+]([O-])c1ccc2[nH]c(NC(=O)OC)nc2c1` (stereo not given) [Albendazole Oxide], the “z-score of subpopulation abundance” value was -0.18.

Consider `Cc1onc(-c2ccccc2)c1-c1ccc(S(N)(=O)=O)cc1` [Valdecoxib], for which the “z-score of subpopulation abundance” value is -0.64.

As for `CN1[C@@H](CC(=O)c2ccccc2)CCC[C@H]1C[C@H](O)c1ccccc1` [Lobeline hydrochloride], the “z-score of subpopulation abundance” value was -0.13.

As to `Nc1ccc(C(=O)O)c(O)c1` [4-Aminosalicylic acid], the “z-score of subpopulation abundance” value is 0.08.

On to `COC(=O)C1=C(C)NC(C)=C(C(=O)OC(C)(C)CN(C)CCC(c2ccccc2)c2ccccc2)C1c1cccc([N+](=O)[O-])c1` (stereo not given) [Lercanidipine], for which the “z-score of subpopulation abundance” value came to 2.31.

Regarding `COc1cc(/C=C/C(=O)N2CCN(CC(=O)N3CCCC3)CC2)cc(OC)c1OC` [Cinepazide maleate], the “z-score of subpopulation abundance” value was -0.2.

Take `Cc1[nH]cnc1CN1CCc2c(c3ccccc3n2C)C1=O` [Alosetron Hydrochloride]: the “z-score of subpopulation abundance” value is 0.

Turning to `CC[C@H](c1ccc(O)cc1)[C@@H](CC)c1ccc(O)cc1` [Hexestrol], the “z-score of subpopulation abundance” value was -0.81.

Regarding `Nc1nc(N)c2nc(-c3ccccc3)c(N)nc2n1` [Triamterene], the “z-score of subpopulation abundance” value worked out at 3.45.

Take `CC(=O)Oc1ccccc1C(=O)O` [Aspirin]: the “z-score of subpopulation abundance” value is 0.18.

For the compound `Clc1ccc(CCC(Cn2ccnc2)Sc2c(Cl)cccc2Cl)cc1` (stereo not given) [Butoconazole], the “z-score of subpopulation abundance” value is 31.6.

As for `CC(NCCC(c1ccccc1)c1ccccc1)c1ccccc1` (stereo not given) [Fendiline hydrochloride], the “z-score of subpopulation abundance” value was -0.41.

In the case of `Nc1ccc(S(=O)(=O)NC(=O)c2ccccc2)cc1` [Sulfabenzamide], the “z-score of subpopulation abundance” value is -0.91.

Regarding `O=C(N[C@H](CO)[C@H](O)c1ccc([N+](=O)[O-])cc1)C(Cl)Cl` [Chloramphenicol], the “z-score of subpopulation abundance” value was 0.18.

Turning to `CC[C@@H]1/C=C(\C)C[C@H](C)C[C@H](OC)[C@H]2O[C@@](O)(C(=O)C(=O)N3CCCC[C@H]3C(=O)O[C@H](/C(C)=C/[C@@H]3CC[C@@H](O)[C@H](OC)C3)[C@H](C)[C@@H](O)CC1=O)[C@H](C)C[C@@H]2OC` [Ascomycin (FK520)], the “z-score of subpopulation abundance” value amounted to 2.56.

For the compound `NC1CCN(c2nc3c(cc2F)c(=O)c(C(=O)O)cn3-c2ccc(F)cc2F)C1` (stereo not given) [Tosufloxacin p-Toluenesulfonate Hydrate], the “z-score of subpopulation abundance” value was -0.52.

Consider `O=C1C(N(CO)C(=O)NCO)N(CO)C(=O)N1CO` (stereo not given) [Diazolidinyl urea], for which the “z-score of subpopulation abundance” value is -0.07.

In the case of `CC(C)NNC(=O)c1ccncc1` [Iproniazid], the “z-score of subpopulation abundance” value was -0.1.

Turning to `CCOC(=O)CCC(=O)O[C@H]1[C@H](O[C@@H]2[C@@H](C)[C@H](O[C@H]3C[C@@](C)(OC)[C@@H](O)[C@H](C)O3)[C@@H](C)C(=O)O[C@H](CC)[C@@](C)(O)[C@H](O)[C@@H](C)C(=O)[C@H](C)C[C@@]2(C)O)O[C@H](C)C[C@@H]1N(C)C` [Erythromycin Ethylsuccinate], the “z-score of subpopulation abundance” value was determined as 3.1.

As to `CCC[C@@H]1C[C@@H](C(=O)N[C@@H]([C@H]2O[C@H](SC)[C@H](O)[C@@H](O)[C@H]2O)[C@@H](C)O)N(C)C1` [Lincomycin HCl], the “z-score of subpopulation abundance” value is -0.34.

For the compound `CCCCCCCCCCCCCCCCCCOP(=O)([O-])OC1CC[N+](C)(C)CC1` [Perifosine (KRX-0401)], the “z-score of subpopulation abundance” value worked out at 18.8.

`CN1CCC(=C2c3ccccc3CCc3sccc32)CC1` [Pizotifen Malate]: the “z-score of subpopulation abundance” value came to 0.05.

On to `CO[C@@H]1[C@H](OC(=O)/C=C/C=C/C=C/C=C/C(=O)O)CC[C@]2(CO2)[C@H]1[C@@]1(C)O[C@@H]1CC=C(C)C` [Fumagillin], for which the “z-score of subpopulation abundance” value came to 1.92.

`C[C@H](NCc1ccc(OCc2cccc(F)c2)cc1)C(N)=O` [Safinamide]: the “z-score of subpopulation abundance” value amounted to 0.15.

As for `C[C@]12CC[C@@H]3c4ccc(O)cc4CC[C@H]3[C@@H]1C[C@@H](O)[C@@H]2O` [Estriol], the “z-score of subpopulation abundance” value was -0.01.

As for `C=C[C@]1(C)C[C@@H](OC(=O)CS[C@@H]2C[C@H]3CC[C@@H](C2)N3C)[C@]2(C)[C@H](C)CC[C@]3(CCC(=O)[C@H]32)[C@@H](C)[C@@H]1O` [Retapamulin], the “z-score of subpopulation abundance” value is -0.57.

Consider `CC(C)C(=O)c1c(C(C)C)nn2ccccc12` [Ibudilast], for which the “z-score of subpopulation abundance” value is -0.96.

The values are drawn from the supplement of paper PMC8975748.
